# Data taken from PubChem BioAssay (Tox21).
# Results filed as inconclusive are left out. Where a call stands in place of a potency, no number is given. Unmarked numbers belong to inactive results. Activity calls are given as the source filed them. The call rests on the fitted dose curve; in most records, active means well fitted curve in the direction sought with a large enough effect in the repeat runs; inconclusive means weak or mixed curves; inactive means no such curve, though single readings can be large; an effect the other way counts as inactive or inconclusive.
# Legend:
# [1] = target: Cytochrome P450 2D6 (Homo sapiens) (UniProt P10635); assay: Cytochrome P450 Family 2 Subfamily D Member 6 (CYP2D6) small molecule antagonists: luciferase reporter qHTS assay (AID 1671196); further: nearly all actives have a fitted effect of over 50% in size; on activity change, negative = inhibition: series mostly up to about 120 µM
# Chain of Cytochrome P450 2D6 (Homo sapiens) (P10635 whole entry, looked up): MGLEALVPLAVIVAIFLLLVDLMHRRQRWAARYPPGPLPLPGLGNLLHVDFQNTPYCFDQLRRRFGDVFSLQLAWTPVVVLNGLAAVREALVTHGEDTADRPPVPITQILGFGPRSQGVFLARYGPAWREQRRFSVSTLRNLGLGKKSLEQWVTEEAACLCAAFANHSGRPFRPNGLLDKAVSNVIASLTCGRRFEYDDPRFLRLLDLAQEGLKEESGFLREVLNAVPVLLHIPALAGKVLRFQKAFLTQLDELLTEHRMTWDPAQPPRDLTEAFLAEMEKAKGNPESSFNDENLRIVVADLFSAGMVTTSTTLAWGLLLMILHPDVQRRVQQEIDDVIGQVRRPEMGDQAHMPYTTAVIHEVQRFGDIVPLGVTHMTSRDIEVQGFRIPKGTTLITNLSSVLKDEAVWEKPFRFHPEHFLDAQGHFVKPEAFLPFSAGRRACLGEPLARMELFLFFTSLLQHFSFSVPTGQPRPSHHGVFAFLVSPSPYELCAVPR
# Method in brief: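 Luminescence (RLU), read 20 min after detection reagent, indicated CYP2D6 conversion of proluciferin to luciferin during a 1 h NADPH-dependent reaction at room temperature.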
# [2] = target: Cytochrome P450 2C9 (Homo sapiens) (UniProt P11712); assay: Cytochrome P450 Family 2 Subfamily C Member 9 (CYP2C9) small molecule antagonists: luciferase reporter qHTS assay (AID 1671198); further: nearly all actives have a fitted effect of over 50% in size; on activity change, negative = inhibition: series mostly up to about 120 µM
# Chain of Cytochrome P450 2C9 (Homo sapiens) (P11712 whole entry, looked up): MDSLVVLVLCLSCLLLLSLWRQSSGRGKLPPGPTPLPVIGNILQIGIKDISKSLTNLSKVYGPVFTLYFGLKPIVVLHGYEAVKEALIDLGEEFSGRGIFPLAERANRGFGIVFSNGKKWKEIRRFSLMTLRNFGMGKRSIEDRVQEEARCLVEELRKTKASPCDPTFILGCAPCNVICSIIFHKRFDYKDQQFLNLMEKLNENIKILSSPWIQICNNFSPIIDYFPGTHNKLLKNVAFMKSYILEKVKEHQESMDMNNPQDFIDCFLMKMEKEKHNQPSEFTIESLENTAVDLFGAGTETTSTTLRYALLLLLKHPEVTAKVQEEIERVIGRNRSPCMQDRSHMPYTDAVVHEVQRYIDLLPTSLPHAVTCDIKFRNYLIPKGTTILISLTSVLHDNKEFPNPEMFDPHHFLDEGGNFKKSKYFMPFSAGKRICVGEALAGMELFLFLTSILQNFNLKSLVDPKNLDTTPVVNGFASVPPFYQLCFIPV
# Method in brief: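 CYP2C9 activity was measured with a P450-Glo proluciferin substrate. Enzyme–substrate mix was held with compound for 10 min at room temperature, then NADPH regeneration solution was added for 1 h at 37C. Luciferin product was read as luminescence.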
# [3] = target: Cytochrome P450 1A2 (Homo sapiens) (UniProt P05177); assay: Cytochrome P450 Family 1 Subfamily A Member 2 (CYP1A2) small molecule antagonists: luciferase reporter qHTS assay (AID 1671199); further: nearly all actives have a fitted effect of over 50% in size; on activity change, negative = inhibition: series mostly up to about 120 µM
# Chain of Cytochrome P450 1A2 (Homo sapiens) (P05177 whole entry, looked up): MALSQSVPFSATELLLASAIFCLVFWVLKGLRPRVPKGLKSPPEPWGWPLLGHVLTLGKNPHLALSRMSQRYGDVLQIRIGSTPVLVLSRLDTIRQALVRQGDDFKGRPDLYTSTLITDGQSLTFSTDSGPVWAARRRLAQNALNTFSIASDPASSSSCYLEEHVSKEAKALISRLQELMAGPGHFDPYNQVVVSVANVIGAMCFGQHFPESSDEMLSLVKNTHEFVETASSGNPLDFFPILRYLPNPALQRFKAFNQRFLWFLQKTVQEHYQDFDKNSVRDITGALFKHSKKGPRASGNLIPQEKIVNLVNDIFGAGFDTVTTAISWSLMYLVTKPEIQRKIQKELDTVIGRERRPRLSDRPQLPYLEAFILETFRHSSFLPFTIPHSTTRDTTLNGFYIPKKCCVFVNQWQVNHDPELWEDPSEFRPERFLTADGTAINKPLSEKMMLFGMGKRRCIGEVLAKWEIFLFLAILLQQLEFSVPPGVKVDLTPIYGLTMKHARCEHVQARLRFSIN
# Method in brief: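 CYP1A2 turnover of a luminogenic substrate was quantified after 1 h with NADPH regeneration at room temperature. Furafylline served as positive control.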
# [4] = target: Voltage-gated inwardly rectifying potassium channel KCNH2 (Homo sapiens) (UniProt Q12809); assay: Human Ether-a-go-go-Related Gene (hERG) channel small molecule antagonists: fluorescence cell-based qHTS assay (AID 1671200); further: nearly all actives have a fitted effect of over 50% in size;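 on activity change, negative = inhibition: hERG-expressing U2OS cells given a thallium stimulus after FluxOR II dye loading; series mostly up to about 77 µM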
# Chain of Voltage-gated inwardly rectifying potassium channel KCNH2 (Homo sapiens) (Q12809 whole entry, looked up): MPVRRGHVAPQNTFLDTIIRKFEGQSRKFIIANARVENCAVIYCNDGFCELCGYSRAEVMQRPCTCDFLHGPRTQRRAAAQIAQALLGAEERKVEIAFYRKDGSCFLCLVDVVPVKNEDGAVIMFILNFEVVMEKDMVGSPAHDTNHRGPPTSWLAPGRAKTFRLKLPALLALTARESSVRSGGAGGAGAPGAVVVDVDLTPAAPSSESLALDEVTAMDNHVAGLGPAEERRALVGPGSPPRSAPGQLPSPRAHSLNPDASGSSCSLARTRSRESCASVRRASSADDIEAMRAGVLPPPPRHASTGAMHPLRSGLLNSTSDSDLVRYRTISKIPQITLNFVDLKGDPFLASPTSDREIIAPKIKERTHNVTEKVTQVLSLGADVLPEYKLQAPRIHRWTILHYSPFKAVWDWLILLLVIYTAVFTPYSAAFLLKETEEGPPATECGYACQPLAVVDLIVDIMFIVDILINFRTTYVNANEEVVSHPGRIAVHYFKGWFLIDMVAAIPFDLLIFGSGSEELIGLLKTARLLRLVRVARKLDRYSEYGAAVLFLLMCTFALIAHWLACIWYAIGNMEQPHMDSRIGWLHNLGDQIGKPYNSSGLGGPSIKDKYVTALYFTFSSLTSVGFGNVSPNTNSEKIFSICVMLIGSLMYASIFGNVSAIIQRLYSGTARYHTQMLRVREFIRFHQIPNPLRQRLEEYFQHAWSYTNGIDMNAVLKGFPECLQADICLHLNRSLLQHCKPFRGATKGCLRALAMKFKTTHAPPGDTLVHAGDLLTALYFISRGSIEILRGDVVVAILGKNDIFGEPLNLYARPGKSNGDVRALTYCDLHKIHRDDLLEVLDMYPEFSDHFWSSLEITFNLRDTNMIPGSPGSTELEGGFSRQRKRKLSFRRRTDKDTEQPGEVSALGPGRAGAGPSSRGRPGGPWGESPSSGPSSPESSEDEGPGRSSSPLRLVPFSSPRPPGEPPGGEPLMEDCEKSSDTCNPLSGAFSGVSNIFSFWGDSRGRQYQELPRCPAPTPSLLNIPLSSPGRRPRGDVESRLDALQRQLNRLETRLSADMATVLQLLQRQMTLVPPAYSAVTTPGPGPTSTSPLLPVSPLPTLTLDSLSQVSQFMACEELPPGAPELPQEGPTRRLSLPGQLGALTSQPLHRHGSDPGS
# Method in brief: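 Channel function was assessed by thallium flux. Cells seeded the previous day and kept at 37 C took up FluxOR II dye over 1 h in the dark at room temperature, then sat another 10 min before stimulation.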
# [5] = target: Cytochrome P450 3A4 (Homo sapiens) (UniProt P08684); assay: Cytochrome P450 Family 3 Subfamily A Member 4 (CYP3A4) small molecule antagonists: luciferase reporter qHTS assay (AID 1671201); further: nearly all actives have a fitted effect of over 50% in size; on activity change, negative = inhibition: series mostly up to about 120 µM
# Chain of Cytochrome P450 3A4 (Homo sapiens) (P08684 whole entry, looked up): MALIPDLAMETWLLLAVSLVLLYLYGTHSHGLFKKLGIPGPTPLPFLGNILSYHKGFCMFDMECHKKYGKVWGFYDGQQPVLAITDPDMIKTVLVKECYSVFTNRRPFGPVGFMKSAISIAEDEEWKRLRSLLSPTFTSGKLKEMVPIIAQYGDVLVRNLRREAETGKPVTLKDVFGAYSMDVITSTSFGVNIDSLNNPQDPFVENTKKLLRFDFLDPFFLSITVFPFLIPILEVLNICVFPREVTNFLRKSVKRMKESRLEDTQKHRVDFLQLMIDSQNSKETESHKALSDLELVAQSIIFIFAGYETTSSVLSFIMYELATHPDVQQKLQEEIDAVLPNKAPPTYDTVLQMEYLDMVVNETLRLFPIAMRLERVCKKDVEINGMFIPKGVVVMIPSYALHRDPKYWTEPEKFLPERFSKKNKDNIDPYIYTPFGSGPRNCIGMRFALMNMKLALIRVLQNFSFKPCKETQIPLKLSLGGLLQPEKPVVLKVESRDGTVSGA
# Method in brief: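 Compounds in DMSO were pin-transferred onto CYP3A4 enzyme-substrate mix and held 10 min at room temperature. NADPH regenerating solution started the reaction for 1 h; luciferin detection reagent stopped it, and luminescence was read after 20 min.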
# [6] = target: Cytochrome P450 2C19 (Homo sapiens) (UniProt P33261); assay: Cytochrome P450 Family 2 Subfamily C Member 19 (CYP2C19) small molecule antagonists: luciferase reporter qHTS assay (AID 1671197); further: nearly all actives have a fitted effect of over 65% in size; on activity change, negative = inhibition: series mostly up to about 120 µM
# Chain of Cytochrome P450 2C19 (Homo sapiens) (P33261 whole entry, looked up): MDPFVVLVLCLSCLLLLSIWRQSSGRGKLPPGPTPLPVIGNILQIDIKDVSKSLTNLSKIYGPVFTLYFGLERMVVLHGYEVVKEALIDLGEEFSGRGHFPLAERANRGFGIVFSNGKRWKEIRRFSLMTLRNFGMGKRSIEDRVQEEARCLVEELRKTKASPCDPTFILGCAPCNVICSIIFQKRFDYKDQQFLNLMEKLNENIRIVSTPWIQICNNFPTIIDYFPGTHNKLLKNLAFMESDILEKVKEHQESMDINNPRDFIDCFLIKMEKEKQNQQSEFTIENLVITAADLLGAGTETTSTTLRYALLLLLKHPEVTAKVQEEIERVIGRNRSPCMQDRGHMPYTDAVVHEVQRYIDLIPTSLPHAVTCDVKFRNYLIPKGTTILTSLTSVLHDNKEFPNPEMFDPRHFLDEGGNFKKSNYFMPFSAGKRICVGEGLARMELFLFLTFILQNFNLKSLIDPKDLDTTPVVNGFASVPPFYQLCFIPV
# Method in brief: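 Luminescent readout of CYP2C19 activity: luciferin product detected 20 min after adding detection reagent. Before that, compound and enzyme-substrate mix preincubated 10 min at room temperature; NADPH-regenerating system started a 1 h, 37C reaction. Ketoconazole as positive control.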
# Potency means the concentration at half of the fitted maximal effect.
structure (smiles),measurement,setting,value
CC(C)CC(C)(C)C,Potency,[1],36.9 µM (active)
same,Potency,[2],36.9 µM (active)
same,Potency,[3],7.37 µM (active)
same,Potency,[4],inactive
same,Potency,[5],32.9 µM (active)
CCCCC(CC)COCCC#N (centres undefined),Potency,[1],inactive
same,Potency,[3],inactive
same,Potency,[4],inactive
same,Potency,[5],inactive
C=CC(=O)NC(C)(C)C,Potency,[1],inactive
same,Potency,[2],inactive
same,Potency,[4],inactive
same,Potency,[5],inactive
O=P(c1ccccc1)(c1ccccc1)c1ccccc1,Potency,[1],inactive
same,Potency,[2],6.33 µM (active)
same,Potency,[4],inactive
Nc1ccc(C(=O)Oc2ccccc2)c(O)c1,Potency,[2],27.5 µM (active)
same,Potency,[3],11.5 µM (active)
same,Potency,[4],inactive
Nc1ncnc2c1ncn2[C@@H]1O[C@H](CO)[C@@H](O)[C@H]1O,Potency,[4],inactive
CC[C@H](NC(C)C)[C@H](O)c1ccc(O)c2[nH]c(=O)ccc12,Potency,[2],inactive
same,Potency,[3],inactive
same,Potency,[4],inactive
same,Potency,[5],inactive
O=C(O)CCc1nc2ccccc2[nH]1,Potency,[2],inactive
same,Potency,[3],inactive
same,Potency,[4],inactive
same,Potency,[5],inactive
NC(=O)c1ccccc1C(N)=O,Potency,[3],28.4 µM (active)
same,Potency,[4],inactive
Cc1cc(C)n(CO)n1,Potency,[2],inactive
same,Potency,[3],inactive
same,Potency,[4],inactive
same,Potency,[5],inactive
O=C(OCCN1CCOCC1)c1cccnc1Nc1cccc(C(F)(F)F)c1,Potency,[2],17.4 µM (active)
same,Potency,[3],9.77 µM (active)
same,Potency,[4],10.7 µM (active)
CC(=O)Nc1cccc(N)c1,Potency,[6],57.2 µM (active)
same,Potency,[4],inactive
CC(C)(Cc1c[nH]c2ccccc12)NCC(O)COc1ccccc1C#N (centres undefined),Potency,[6],inactive
same,Potency,[4],8.49 µM (active)
same,Potency,[5],inactive
CC1=CC(=C(c2ccc(N)cc2)c2ccc(N)cc2)C=CC1=N,"activity change, negative = inhibition",[4],-5.88% [at 6.97 µM]
same,Potency,[5],2.86 µM (active)
CC(C)Oc1ccccc1O,Potency,[2],inactive
same,Potency,[3],inactive
same,Potency,[4],inactive
CC(Cc1ccccc1)(NC(=O)CN)c1ccccc1 (centres undefined),Potency,[4],inactive
CCOc1cc(OCC)c(C(C)=O)cc1OCC,Potency,[6],69.8 µM (active)
same,Potency,[3],1.11 µM (active)
same,Potency,[4],inactive
same,Potency,[5],35 µM (active)
COC(=O)/C=C/C(C)=C\C=C\C(C)=C\C=C\C=C(C)\C=C\C=C(C)\C=C\C(=O)O,Potency,[3],inactive
same,Potency,[4],inactive
Cc1ccc(S(=O)(=O)NC(=O)NC2CCCC2)cc1,Potency,[3],inactive
same,Potency,[4],inactive
same,Potency,[5],inactive
[O-][n+]1ccc(Cl)cc1,Potency,[2],inactive
same,Potency,[3],inactive
same,Potency,[4],inactive
same,Potency,[5],inactive
Nc1ccccc1Nc1ccccc1,Potency,[3],7.12 µM (active)
same,Potency,[4],inactive
same,Potency,[5],31.8 µM (active)
O=C(O)c1ccc2cc(O)ccc2c1,Potency,[2],inactive
same,Potency,[3],inactive
same,Potency,[4],inactive
same,Potency,[5],inactive
COC(=O)c1cc(Cl)ccc1[N+](=O)[O-],Potency,[2],inactive
same,Potency,[3],7.96 µM (active)
same,Potency,[4],inactive
C=C[Si](OCC)(OCC)OCC,Potency,[4],inactive
COc1ccnc2c1CCCCC2S(=O)c1nc2ccccc2[nH]1 (centres undefined),Potency,[2],12.3 µM (active)
same,Potency,[3],13.8 µM (active)
same,Potency,[4],inactive
O=C(OCCOCCOCCOC(=O)c1ccccc1)c1ccccc1,Potency,[2],inactive
same,Potency,[3],17.8 µM (active)
same,Potency,[4],inactive
same,Potency,[5],inactive
O=C(O)CNc1ccccc1,Potency,[6],inactive
same,Potency,[4],inactive
same,Potency,[5],inactive
CCc1c(C)[nH]c2c1C(=O)C(CN1CCOCC1)CC2 (centres undefined),Potency,[3],inactive
same,Potency,[4],inactive
CC(=O)Oc1cccc2c1C(=O)c1c(OC(C)=O)cc(C(=O)O)cc1C2=O,Potency,[3],inactive
same,Potency,[4],inactive
same,Potency,[5],inactive
CC(C(=O)O)c1ccc(/C=C2\CCCCC2=O)cc1 (centres undefined),Potency,[2],inactive
same,Potency,[3],inactive
same,Potency,[4],inactive
CC(=O)Nc1ccccc1O,Potency,[4],inactive
CCCCCCCCCCCCCCCCN,Potency,[2],inactive
same,Potency,[3],inactive
same,Potency,[4],inactive
O=C1c2ccccc2C(=O)c2c1ccc(O)c2O,Potency,[6],inactive
same,Potency,[3],25.7 µM (active)
same,Potency,[4],inactive
same,Potency,[5],inactive
C(/C=C/C=C/Nc1ccccc1)=Nc1ccccc1,Potency,[6],inactive
same,Potency,[4],inactive
OCCc1ccncc1,Potency,[3],22.4 µM (active)
same,Potency,[4],inactive
same,Potency,[5],28.3 µM (active)
CCN(CCCCOC(=O)c1ccc(OC)c(OC)c1)C(C)Cc1ccc(OC)cc1 (centres undefined),Potency,[2],inactive
same,Potency,[3],inactive
same,Potency,[4],3.38 µM (active)
CC(=O)CC/C=C(\C)CC/C=C(\C)CC/C=C(\C)CCC=C(C)C,Potency,[2],30.9 µM (active)
same,Potency,[4],inactive
Cc1cccc(C)c1NC(=O)CN1CCCC1,Potency,[2],inactive
same,Potency,[3],inactive
same,Potency,[4],inactive
same,Potency,[5],inactive
c1ccc(-c2ccc(-c3ccccc3)cc2)cc1,"activity change, negative = inhibition",[2],-16.3% [at 23.6 µM]
same,"activity change, negative = inhibition",[4],1.54% [at 15.8 µM]
same,"activity change, negative = inhibition",[5],-14.7% [at 23.6 µM]
CC1(C)[C@@H]2CC[C@]3(C2)[C@@H]1C(=O)CCC3(C)C,Potency,[6],39.9 µM (active)
same,Potency,[3],inactive
same,Potency,[4],inactive
same,Potency,[5],17.8 µM (active)
O=Cc1ccc([N+](=O)[O-])cc1,Potency,[4],inactive
O=C(O)c1ccncc1,Potency,[4],inactive
C=CC(C)(O)CC/C=C(/C)CCC=C(C)C (centres undefined),Potency,[2],31.7 µM (active)
same,Potency,[3],39.9 µM (active)
same,Potency,[4],inactive
